HT1080NT lethal: kills 2HG-producing HT-1080-NT fibrosarcoma cells; HT-1080-NT fibrosarcoma viability, CellTiter-Glo ATP luminescence, 48 h; Potency, µM (doses to about 46.1 µM), inactives show at the top dose activity, negative = less viability, most hits filed as cytotoxic; 1.6% of 360,000 active; AID 686970;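 note: NT is the 2HG producing partner of a matched IDH1 knockdown line; 0% = DMSO-treated cells and -100% = media-only wells without cells; nearly all actives have a fitted effect of over 55% in size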
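Compounds were tested in concentration-response format on HT-1080-NT cells for 48 hours at 37 degrees C. Cell viability came from CellTiter-Glo luminescence; curves were classified by r2, response magnitude and activity.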
KB-V1 MDR tox: KB-V1 MDR subline cytotoxicity; KB-V1 MDR cells viability, CellTiter-Glo, 72 h; Potency, µM (top dose mostly 46.1 µM), usual class: cytotoxic; 3.4% of 400,000 active; AID 1347076; note: % is set by controls: 0 for no effect and ±100 for the full control effect; nearly all actives have a fitted effect of over 60% in size
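qHTS viability screen in drug-selected KB-V1 MDR cells: 72 h compound treatment at 37 degrees C, ATP luminescence end point.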
SW480 rereplic: DNA re-replication induction in SW480 cells | SW480 DNA re-replication, Hoechst DNA content imaging, 48 h | Potency, µM (titrated, usually from 46.1 µM), for inactives: at the top dose re-replication activation, usual class: activators | 1.8% of 340,000 active | AID 624297; note: % of control where 0% means no effect; nearly all actives have a fitted effect of over 55% in size
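First, 250 cells per well were seeded. Next, compound or vehicle (23 nL) was pinned in, plates sat 48 hr at 37 C. Finally Hoechst was added for 40 min before fluorescence scanning.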
MCF10A rereplic: inducers of DNA re-replication in MCF 10A breast cells; Potency, µM (series often up to 46.1 µM), for the others: top-dose activity, positive = re-replication, usual class: activators; MCF 10A DNA re-replication, Hoechst nuclear intensity, 48 h; 2.9% of 350,000 active; AID 624296; note: % of control where 0% means no effect; nearly all actives have a fitted effect of over 50% in size
HT1080 IDH1KD tx: HT-1080 IDH1 knockdown cell toxicity (counter line); 2% of 360,000 active; Potency, µM (doses to about 46.1 µM), without a hit: at the highest dose activity, negative = toxicity, most hits filed as cytotoxic; HT-1080 IDH1 knockdown viability, ATP luminescence, 48 h;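 note: 0% = DMSO wells and -100% = cell-free medium wells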
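CellTiter-Glo luminescence after 48 h compound exposure at 37 degrees C of IDH1-knockdown HT-1080 cells in 5% FBS RPMI. %Activity scaled between DMSO wells and cell-free media wells, with curves fitted and assigned curve classes.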
KB-3-1 tox: kills parental KB-3-1 adenocarcinoma cells; KB-3-1 viability, CellTiter-Glo ATP luminescence, 72 h; Potency, µM (titrated, usually from 46.1 µM), usual class: cytotoxic; 1.4% of 400,000 active; AID 1347075; note: % is set by controls: 0 for no effect and ±100 for the full control effect; nearly all actives have a fitted effect of over 60% in size
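72 h, 37 °C compound treatment of KB-3-1 parental cells; CellTiter-Glo added, 10 min, luminescence read. Data corrected against DMSO-only plates and normalized before curve fitting.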
An asterisk follows results filed as active; i = inactive; ? = inconclusive; . = no result shown; ! = not active in a repeat; [ ] = another dose, or the depositor's remark. Shown are actives, neighbours in structure and some others; about 8% of the full set was active somewhere. Calls come from the whole dose curve; as a rule, active = well fitted curve in the direction sought with a large enough effect; inconclusive = small, poorly fitted or top-dose-only effect, or another doubt; inactive = no such curve, though single readings can be large; an effect the other way counts as inactive or inconclusive. Potency is the fitted concentration of half-maximal effect.

SMILES	HT1080NT lethal	KB-V1 MDR tox	SW480 rereplic	MCF10A rereplic	HT1080 IDH1KD tx	KB-3-1 tox
CCSc1nnc(NC(=O)CSc2nnc(Cc3cccn3C)n2-c2ccc(F)cc2)s1	-5.6%	16.4µM*	2.1%	?	5.9%	i
Cc1ccc(OCc2ccc(C(=O)NCc3cccnc3)cc2)cc1C	?	?	10.7%	10.7%	18.4µM*	?
O=C(NC(=S)Nc1cc([N+](=O)[O-])ccc1O)c1ccc2c(c1)OCO2	?	?	?	13µM*	?	i
O=C(O)C(=O)Nc1ncn[nH]1	7.1%	i	.	.	7.1%	i
Cc1c(Cl)c([N+](=O)[O-])nn1CCCC(=O)Nc1cccc(Cl)c1	13.8%	18.4µM*	-4.6%	4.6%	7.8%	?
CCCCCCn1c(N2CCN(c3ccccc3)CC2)nc2c1c(=O)[nH]c(=O)n2C	-15.5%	?	2.9%	12.7%	?	?
N#CCC(=O)Nc1ccc(C(=O)OCC(=O)C23CC4CC(CC(C4)C2)C3)cc1	-3.5%	i	-4.6%	3.8%	-0.2%	i
COc1ccc(-c2cc(-c3ccccc3)c(C#N)c(SCC(=O)Nc3ncc(C)s3)n2)cc1	-10.0%	?	?	23.1µM*	-0.4%	i
COc1ccc(C2CC(=O)N(Cc3cccc(C)c3)c3c2c(C)nn3-c2nc(C)cc(C)n2)c(OC)c1 (stereo not drawn)	.	i	.	.	.	i
Cc1ccc(NC(=O)COC(=O)c2ccc([N+](=O)[O-])s2)c(C)c1	8.2%	i	0.2%	7.8%	14.1%	i
OC1(c2ccc(Cl)c(Cl)c2)C[n+]2ccccc2N1Cc1ccccc1 (stereo not drawn)	18.4µM*	i	?	15.8%	20.6µM*	?
COc1ccc(-c2cnc(C)o2)cc1S(=O)(=O)Nc1ccc(C)c(F)c1	.	5.8µM*	.	.	.	5.8µM*
O=C(CNS(=O)(=O)c1ccc(Br)s1)NCc1ccc(F)cc1	6.1%	i	-4.7%	8.8%	14.3%	i
COc1cccc(NC(=O)CCSc2ccc3ccccc3n2)c1	?	i	0.3%	10.4%	6.1%	i
Cc1oc(-c2ccc(-c3ccccc3)cc2)nc1CN(C)C1CCOC1 (stereo not drawn)	?	?	16.4µM*	?	?	?
CCOc1ccc(NC(=O)CSc2nc3c(c(=O)[nH]2)CCCC3)cc1	.	?	.	.	.	i
COc1ccccc1/C=N/NC(=O)CSc1ccc2ccccc2n1	?	i	?	16.4µM*	?	i
Cc1cccc(CSc2nc(N)c(C#N)c(-c3cccs3)c2C#N)c1	-9.6%	11.2µM*	0.6%	18.1%	-26.8%	?
O=C(c1cccc(S(=O)(=O)NCc2ccccc2)c1)N1CCN(c2ccccc2)CC1	?	i	?	6.51µM*	?	?
O=C(Nc1ccc(Cl)cc1)Nc1cc([N+](=O)[O-])ccc1F	1.9%	i	5.5%	17.9%	23.1%	i
COc1ccc(N2CCN(C(=O)CCS(=O)(=O)c3cc(Br)cc4c3N(C(=O)C3CC3)CC4)CC2)cc1	.	i	.	.	.	i
COc1cccc(NC(=O)c2ccc(S(=O)(=O)NCc3cccnc3)cc2)c1	-18.9%	18.4µM*	-17.5%	0.9%	-17.1%	i
CCOc1ccc(C(=O)c2cn(CC(=O)Nc3ccc(F)cc3)c3cc4c(cc3c2=O)OCCO4)cc1	.	?	.	.	.	i
COc1ccccc1/C=N/NC(=O)CSc1cc(C)nc2ccccc12	?	i	?	13µM*	?	?
COc1ccc(-n2nc3ccc(NC(=O)c4c(OC)cccc4OC)cc3n2)cc1	.	i	.	.	.	i
CCn1c(CNc2ccc(OC)cc2)nnc1SCC(=O)N1CCCc2ccccc21	-7.0%	i	-3.6%	1.9%	-2.2%	i
COC(=O)[C@@]12C[C@@H](CC(=O)NCc3cccs3)C(=O)N(CCc3ccc(OC)c(OC)c3)C1=CCC(C)(C)C2	-16.4%	?	.	.	-16.0%	i
